# The campaign covered roughly 3,400 compounds. About 840 (25%) were called active. Roughly 11% stayed inconclusive and do not appear here. Not all results are given here. Entries with a potency or affinity are not part of this list. Unmarked numbers belong to inactive results.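 The calls were made as follows: active = fitted half-maximal concentration of signal decrease at or below twice the sample's top tested concentration; inconclusive = flat curve between -70 and -30 percent, or poor fit; inactive = flat within 30 percent, signal rise, or potency above limit.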
# Test: inhibitors of Toxoplasma growth in IFN-γ-primed HeLa – cell-based, ME49Luc, luciferase, 72 h, dose response (AID 1259418)
# Details: T. gondii ME49Luc in IFN-y HeLa, active compounds read low, -100% = high-dose IFN-γ control wells; at 19.5 µM unless noted
row,Structure (SMILES),max activity
1,Cc1ccc(-c2coc(-c3ccc(NC(=O)Nc4cccc(Cl)c4)cc3)n2)cc1,13.6% [at 2.6 µM]
2,COc1ccc(-c2cc(C(=O)Nc3ccc4c(c3)CCC(=O)N4)c3ccccc3n2)cc1,13.4% [at 5 µM]
3,Cc1oc(-c2ccccc2)nc1Cn1nnc(-c2nc(-c3cccc(Cl)c3)no2)c1C,-9.25% [at 5 µM]
4,COc1ccc2[nH]cc(CCNC(=O)c3sc4ncnc(N(C)C5CCCCC5)c4c3C)c2c1,9.31% [at 5 µM]
5,Cc1ccc(-c2coc(-c3ccc(NC(=O)Nc4ccc(F)cc4F)cc3)n2)c(C)c1,9.31% [at 0.68 µM]
6,COc1ccc(Cl)cc1NC(=O)Nc1ccc(-c2nc(-c3ccccc3)co2)cc1,-16.1% [at 0.68 µM]
7,COc1ccccc1CNC(=O)CCC1N=C2c3ccccc3N=C(SCc3ccccc3F)N2C1=O (stereo unspecified),8.88%
8,COc1ccc(CNC(=O)CC2N=C3c4ccccc4N=C(SCc4ccccc4Cl)N3C2=O)cc1 (stereo unspecified),18.1% [at 0.68 µM]
9,COc1ccccc1CNC(=O)CCC1N=C2c3ccccc3N=C(SCc3ccccc3Cl)N2C1=O (stereo unspecified),-11% [at 0.35 µM]
10,O=C(CCC1N=C2c3ccccc3N=C(SCc3ccccc3F)N2C1=O)NCc1ccco1 (stereo unspecified),61.5% [at 10 µM]
11,O=C(CCC1N=C2c3ccccc3N=C(SCc3ccccc3Cl)N2C1=O)NCc1cccs1 (stereo unspecified),20.4% [at 5 µM]
12,COc1ccccc1CNC(=O)CC1N=C2c3ccccc3N=C(SCc3ccc(Cl)cc3)N2C1=O (stereo unspecified),28% [at 5 µM]
13,COc1ccc(CNC(=O)CC2N=C3c4ccccc4N=C(SCc4cc(=O)n5cc(Cl)ccc5n4)N3C2=O)cc1 (stereo unspecified),-22.2%
14,COc1ccccc1CNC(=O)CC1N=C2c3ccccc3N=C(SCc3cc(=O)n4ccccc4n3)N2C1=O (stereo unspecified),17.5% [at 0.16 µM]
15,COc1ccc(CNC(=O)CCC2N=C3c4ccccc4N=C(SCc4ccccc4Cl)N3C2=O)cc1 (stereo unspecified),-10.1% [at 0.16 µM]
16,Cc1nc(OCC(=O)Nc2cc(Cl)ccc2C)c2ccccc2n1,25.9% [at 0.16 µM]
17,CCOC(=O)C1CCCN(c2nc(-c3ccc(OC)cc3)nc3ccccc23)C1 (stereo unspecified),-19.8% [at 0.16 µM]
18,CCOC(=O)CSC1=Nc2ccccc2C2=NC(CC(=O)NCc3cccs3)C(=O)N12 (stereo unspecified),29.5%
19,O=C(CC1N=C2c3ccccc3N=C(SCc3ccccc3F)N2C1=O)NCc1ccccc1 (stereo unspecified),8.54% [at 0.16 µM]
20,N#CCSC1=Nc2ccccc2C2=NC(CCC(=O)NCc3cccs3)C(=O)N12 (stereo unspecified),19.3% [at 1.35 µM]
21,O=C(CC1N=C2c3ccccc3N=C(SCc3ccccc3F)N2C1=O)NCc1ccc(F)cc1 (stereo unspecified),15.6% [at 0.68 µM]

# Source: PubChem BioAssay AID1259418 (Broad Institute, 2018)
